aSyn UTR act – Activators working through SNCA 5'UTR binding (MLPCN); alpha-synuclein 5'UTR reporter, activators screen; activity score, % (tested at 7.5 µM), hits read low; 7.1% of 300,000 active; in the data active = activity score below about -60%
* hit, by the source's call. The list is a sample of the results.

SMILES	aSyn UTR act
N#CC1CC(c2ccccc2)Nc2cc(Cl)ccc2N1 (stereo unspecified)	-330.8*
O=C(Nc1nnc(CCc2ccccc2)s1)c1cccs1	-79.8*
Cc1ccc2nc(C)/c(=N\O)c(C)nc2c1	-238.9*
COc1cccc(Nc2nc3ccccc3n3nnnc23)c1	-64.5*
COc1cccc(-c2nnc(SCc3ccc(C#N)cc3)n2Cc2ccco2)c1	42.7
Cc1nnc(NC(=O)c2c(F)c(F)c(F)c(F)c2F)s1	-73.0*
Cc1ccc(-c2nc3cccnc3s2)cc1NS(C)(=O)=O	-186.1*
CCN(CC(=O)NCc1ccc(F)cc1)C(=O)/C=C/c1ccc(OC)c(S(=O)(=O)NC(C)C)c1	63.2
Cc1ccc(-c2nnc(/C=C/c3ccccc3)o2)cc1	-136.3*
COc1cc(/C=C/c2noc(-c3ccccc3O)n2)cc(OC)c1OC	-145.6*
O=C(CSc1cn(Cc2ccccc2)c2ccccc12)Nc1nccs1	-167.8*
O=[N+]([O-])c1ccccc1OCCCOc1cccc2cccnc12	-96.3*
COc1ccc(C2CC(c3ccc4ccccc4c3)=NN2C(=O)CN2CCC(C(N)=O)CC2)cc1 (stereo unspecified)	-133.7*
Cc1ccc(NC(=O)c2cc(C)n(-c3cccc(C)c3)c2C)cc1	-61.9*
N#CC(C#N)=Cc1ccc(NC(=O)c2ccc(Br)cc2)cc1	-152.6*
COCCn1cnnc1SCC(=O)Nc1ccccc1C(=O)Nc1ccc2c(c1)OCO2	-69.9*
COc1cccc(/C=N/NC(=O)c2ccoc2C)c1O	-70.6*
O=c1[nH][nH]c(-c2ccccc2O)c1C(C[N+](=O)[O-])c1ccc(Br)cc1 (stereo unspecified)	-94.8*
COc1nc(NC2CCCCC2)nc(NC(C)(C)C)n1	-69.8*
O=C(Nc1ccc2oc(=O)ccc2c1)c1cc2ccccc2o1	-176.6*
Cc1cnc(C(=O)Nc2ccc(C(C)C)cc2)cn1	-142.5*
COc1ccc(NC(=O)Nc2ccc(Br)cn2)cc1	-146.1*
CCSc1ccc(NC(=O)c2cccnc2)cc1	-66.1*
COC(=O)c1ccc(C(=O)N=c2sccn2C)cc1	-147.8*
O=c1[nH]cnc2nn(-c3ccccc3)nc12	-82.0*
SMILES	aSyn UTR act
O=C(NC1=NCCS1)c1sc2ccccc2c1Cl	-166.2*
O=C(Nc1nc2ccccc2s1)c1ccc(Cl)s1	-170.3*
O=C(Nc1cnn(Cc2c(Cl)cccc2Cl)c1)c1ccc([N+](=O)[O-])cc1	-64.6*
Cc1nc(C#N)c(N/N=C/c2c(F)cccc2Cl)o1	-62.1*
CC(C)(C)c1ccc(NC(=O)COC(=O)C2(C)CC2(Cl)Cl)cc1 (stereo unspecified)	-138.1*
c1ccc(N2CCN(c3nc(-c4ccccn4)nc4ccccc34)CC2)cc1	-77.5*
Cc1ccc(/C=N/NC(=O)c2ccc3ccccc3c2)s1	-131.7*
CC(=O)NCCNC(=O)c1ccc(CSc2ccc(Cl)cc2)cc1	-132.0*
COc1ccc(-n2cnc3sc4c(c3c2=O)CCCC4)cc1	-88.0*
O=C(Nc1ccc(N2CCOCC2)c(Cl)c1)c1ccc(Cl)cc1	-126.4*
Oc1ccc(-c2nccc(-c3ccccn3)n2)cc1	-188.3*
Cc1csc(NC(=O)Cc2ccc(F)cc2)n1	-64.7*
COc1ccccc1C(=O)NNC(=S)Nc1ccccc1	-107.1*
COc1ccccc1-c1cc(C(=O)NC2CCCC2)no1	-97.6*
O=C(Nc1cccc(Cl)c1)Nc1cccc(Cl)c1	-136.9*
COc1ccc(Nc2ncnc3sc(C)cc23)c(OC)c1	-82.1*
C(=N\Nc1nc2ccccc2s1)/c1ccccn1	100.9
Cc1ccc(OCc2cc(C(=O)N(CCO)Cc3cccs3)no2)cc1C	-81.5*
CC(C)(C)c1ccc(NC(=O)COC(=O)C2=COCCO2)cc1	-89.5*
Cc1cccc(NC(=O)CNc2cc(C)ccc2C)c1	-68.4*
COc1ccc(OCc2nc3ccccc3[nH]2)cc1	-113.3*
O=C(/C=C/Nc1ccc(F)c(F)c1)c1cccs1	-374.4*
Cc1ccccc1NC(=O)c1ccc2c(c1)N(C)CCS2	-103.4*
CCCOc1ccc(-c2nc(N3CCN(C)CC3)c3ccccc3n2)cc1	-134.9*
Cc1cccc(NC(=O)Nc2ccc(C)cc2Br)c1	-78.9*
SMILES	aSyn UTR act
CN1CCN(/N=C/c2ccc(Br)cc2)CC1	-118.1*
COc1ccccc1Cn1nnc2c(=O)[nH]c(C3CCN(C(=O)c4ccccc4Cl)CC3)nc21	60.3
Cc1c(C)c(C)c2[nH]c(-c3ccc4c(c3)OCO4)nc2c1C	-75.7*
c1ccc(OCc2nc(-c3ccccc3)no2)cc1	-202.0*
COc1cc(/C=N/Nc2cccc3cccnc23)cc(OC)c1O	-94.2*
Cc1nc(OCc2ccccc2)c2sc3nc4c(cc3c2n1)COC(C)(C)C4	-184.6*
O=C(/C=C/c1ccccc1Cl)Nc1cccc(S(=O)(=O)NC2=NCCCCC2)c1	-81.6*
c1ccc(-c2cc(-c3ccccc3)on2)cc1	-152.5*
Cc1cc2c([nH]c3ccccc32)c2c1OC(C)(C)C=C2	-204.0*
Cc1ccc(-c2noc(CN3CCCCC3)n2)cc1	-126.2*
CC(=O)Nc1cccc(-c2csc(Nc3ncccn3)n2)c1	-169.8*
O=C(Nc1cnc2ccccc2c1)c1cccc(-n2cnnn2)c1	-89.3*
CCOC(=O)N/N=C/c1ccccc1F	-135.4*
Cc1ccc(CNc2ccc3c(c2)ncn3C(C)C)cc1	-143.8*
O=c1c2c3c(sc2nc2n1CCCCC2)CCCCC3	-152.5*
O=C(Nc1ccc(OC(F)F)c(Cl)c1)c1ccccn1	-92.0*
O=C(/C=C/Nc1ccc(F)c(Cl)c1)c1ccccc1	-211.2*
Cc1nn(Cc2cccc(F)c2)c(C)c1NC(=O)c1ccc(COc2ccccc2Cl)cc1	68.8
Clc1ccccc1-c1nc2ccccc2[nH]1	-112.9*
C/C(=N\NC(=O)c1ccc(F)cc1)c1ccccn1	-93.2*
Cc1cc(NC(=S)NC(=O)CC(C)C)ccc1Br	-155.1*
CC(OC(=O)c1ccc2c(c1)OCCO2)C(=O)c1ccccc1 (stereo unspecified)	-133.1*
CC(C)c1ccc(CNNC(=O)c2ccccc2)cc1	-104.6*
O=C(NC1CCCCCC1)c1ccc(CN2CCOCC2)cc1	-122.2*
O=C(Nc1ccncc1)c1cc(-c2cccc(Br)c2)nc2ccccc12	56.9
SMILES	aSyn UTR act
CCOC(=O)c1sc(-c2ccc(F)cc2)cc1N	-142.5*
O=C(/C=C/c1ccco1)Nc1ccccc1C(=O)O	-116.8*
c1ccc(-c2ccc(OCCOCCn3cncn3)cc2)cc1	-174.9*
COC(=O)c1c(NC(=O)c2ccc(Br)s2)sc2c1CCC2	-91.5*
COc1ccc(/C=N/Nc2nncc3ccccc23)cc1	67.1
CCc1nnc(NC(=O)C2Cc3ccccc3CN2S(=O)(=O)c2c(C)c(C)cc(C)c2C)s1 (stereo unspecified)	-104.3*
Cc1nn(-c2ccccc2)c(N)c1N=Nc1ccc2ccccc2c1	-241.6*
Oc1[nH]c2ccccc2c1N=Nc1cccc(Cl)c1	-87.0*
CCn1c(O)c(N=NC(=O)c2cccs2)c2ccccc21	-67.3*
O=c1c(-c2ccc([N+](=O)[O-])cc2)coc2c(O)c(O)ccc12	-90.9*
COc1cc(/C=N/n2cnnc2)ccc1OCCSc1ccc(C)cc1	-78.1*
NNC(=O)c1ccc(COc2ccc3c(c2)CCC3)o1	-73.7*
O=C(Cn1ncc(Cl)c(Cl)c1=O)N1CCc2ccccc21	134.7
O=C(Nc1ncc([N+](=O)[O-])s1)c1ccco1	-98.1*
O=C(/C=C/c1ccccc1Cl)Nc1cccnc1	-150.4*
COC(=O)c1cc(/C=C/c2ccccc2)[nH]n1	-117.0*

Screening data as filed in PubChem.
